Reference: PubChem BioAssay (NCATS)
Activity calls are given as the source filed them. The call rests on the fitted dose curve.

Experiment: qHTS drug screen for cell cycle checkpoint inhibitors in PARPi-resistant BRCA-mutant ovarian cancer cell lines. (AID 1963452)
Settings: PEO1/OlaR viability, CellTiter-Glo luminescence, 96 h, stronger effect = lower value
Text: Women's Malignancies Branch, Center for Cancer Research (CCR),
National Cancer Institute (NCI), National Institutes of Health (NIH), Bethesda, MD
Poly (ADP-ribose) polymerase inhibitors (PARPis) have changed the treatment paradigm in breast cancer gene (BRCA) - mutant high-grade serous ovarian carcinoma (HGSC). However, most patients eventually develop resistance to PARPis, highlighting an unmet need for improved therapeutic strategies. Using high-throughput drug screens, we identified ataxia telangiectasia and rad3-related protein/checkpoint kinase 1 (CHK1) pathway inhibitors as cytotoxic and further validated the activity of the CHK1 inhibitor (CHK1i) prexasertib in PARPi-sensitive and -resistant BRCA-mutant HGSC cells and xenograft mouse models. CHK1i monotherapy induced DNA damage, apoptosis, and tumor size reduction. We then conducted a phase 2 study (NCT02203513) of prexasertib in patients with BRCA-mutant HGSC. The treatment was well tolerated but yielded an objective response rate of 6% (1 of 17; one partial response) in patients with previous PARPi treatment. […] BRCA reversion mutation in previously PARPi-treated BRCA-mutant patients was not associated with resistance to CHK1i.
Among others, 1082 oncology drugs, both approved and investigational, were prioritized based on their status in clinical trial development. […] Drugs with average Z-AUC values less than -1.0 in all three cell lines were classified as "hits" resulting in 151 oncology drug hits. The screen also confirmed cross-resistance between olaparib and other PARPis (rucaparib, niraparib, and talazoparib) in PARPi-resistant PEO1/OlaR and PEO4.
[1] G. L. Lin, K. M. Wilson, M. Ceribelli, B. Z. Stanton, P. J. Woo, S. Kreimer, E. Y. Qin, X. Zhang, J. Lennon, S. Nagaraja, P. J. Morris, M. Quezada, S. M. Gillespie, D. Y. Duveau, A. M. Michalowski, P. Shinn, R. Guha, M. Ferrer, C. Klumpp-Thomas, S. Michael, C. McKnight, P. Minhas, Z. Itkin, E. H. Raabe, L. Chen, R. Ghanem, A. C. Geraghty, L. Ni, K. I. Andreasson, N. A. Vitanza, K. E.Warren, C. J. Thomas, M. Monje, Therapeutic strategies for diffuse midline glioma from high-throughput combination drug screening. Sci. Transl. Med. 11, (2019).
[2] T. M. Yamamoto, A. McMellen, Z. L. Watson, J. Aguilera, R. Ferguson, E. Nurmemmedov, T. Thakar, G. L. Moldovan, H. Kim, D. M. Cittelly, A. M. Joglar, E. P. Brennecke, H. Wilson, K. Behbakht, M. J. Sikora, B. G. Bitler, Activation of Wnt signaling promotes olaparib resistant ovarian cancer. Mol. Carcinog. 58, 1770 - 1782 (2019).
PROTOCOL TABLE (as described by Inglese J, Shamu CE and Guy RK. 2007)
SEQUENCE No. (e.g., 1, 2, 3, etc.); […] (e.g., Cells, Incubation, Reagent, etc.); VALUE; DESCRIPTION.
1; Compounds; 20nL; 1536-well white tissue culture-treated plates.
2; Cells; 5 uL; PEO1, PEO4, and PEO1/OlaR cells at 600 cells per well.
3; Incubation; 96 hr; 37C, 95% humidity, 5% CO2.
4; Reagent; 3 uL; CellTiter-Glo (Promega).
5; Incubation; 15 min; room temperature.
6; Detection; Luminescence, PHERAstar (BMG Labtech) plate reader.
NOTES (numbers refer to Sequence numbers above)
1. MIPE 5.0 compounds were acoustically dispensed by Echo Acoustic Liquid Handler (Beckman Coulter Life Sciences). Each compound was plated at an 11-point concentration range with 1:3 dilution. Bortezomib, a proteasome inhibitor (final concentration, 20 uM), was used as a positive.
2. PEO1, PEO4, and PEO1/OlaR were trypsinized and dispensed in 5 uLof growth medium using a Multidrop Combi dispenser at a density of 600 cells per well to allow compounds to be present during the exponential growth phase.
3. Plates were incubated for 96 hours at standard incubator conditions and covered by a stainless steel gasketed lid to prevent evaporation.
4. Three microliters of CellTiter-Glo (Promega) were added to each well.
5. Plates were incubated at room temperature for 15 min with a stainless-steel lid in place.
6. Luminescence readings were taken using PHERAstar (BMG Labtech). […]

[1] = measured here: PEO1 parental Z-AUC

Row | SMILES | Z-AUC | Z-AUC [1] | Z-AUC (measured here: PEO4 Z-AUC)
1 | CCC1=C[C@@H]2CN(C1)Cc1c([nH]c3ccccc13)[C@@](C(=O)OC)(c1cc3c(cc1OC)N(C)[C@H]1[C@@](O)(C(=O)OC)[C@H](OC(C)=O)[C@]4(CC)C=CCN5CC[C@]31[C@@H]54)C2 | -1.05 (inactive) | -1.03 | -1.04
2 | COc1c(C)c2c(c(O)c1C/C=C(\C)CCC(=O)OCCN1CCOCC1)C(=O)OC2 | 0.671 (inactive) | 0.614 | 0.906
3 | O=[N+]([O-])c1ccc(-c2nc(-c3ccc(F)cc3)c(-c3ccncc3)[nH]2)cc1 | 1.31 (inactive) | 0.274 | 0.382
4 | CC1c2ccccc2CN1NC(=O)c1ccc(Cl)c(S(N)(=O)=O)c1 (configuration not stated) | 1.28 (inactive) | 0.911 | 0.911
5 | CCCCCCOC(=O)NC(=N)c1ccc(NCc2nc3cc(C(=O)N(CCC(=O)OCC)c4ccccn4)ccc3n2C)cc1 | 1.19 (inactive) | 0.495 | 0.615
6 | CCOC(=O)O[C@]1(C(=O)OCCl)CC[C@H]2[C@@H]3CCC4=CC(=O)C=C[C@]4(C)[C@H]3[C@@H](O)C[C@@]21C | 1.04 (inactive) | 0.868 | 1.23
7 | C[C@H]1C[C@H]2[C@@H]3CCC4=CC(=O)C=C[C@]4(C)[C@H]3C(=O)C[C@]2(C)[C@@]1(O)C(=O)CO | 1.47 (inactive) | 0.72 | 0.786
8 | CC1(C)O[C@@H]2C[C@H]3[C@@H]4C[C@H](F)C5=CC(=O)C=C[C@]5(C)[C@@]4(F)[C@@H](O)C[C@]3(C)[C@]2(C(=O)CO)O1 | -1.1 (inactive) | 0.399 | -0.582
9 | CNC[C@H](O)[C@@H](O)[C@H](O)[C@H](O)CO | -0.453 (inactive) | -0.0353 | 0.238
10 | CC1(C)O[C@@H]2C[C@H]3[C@@H]4CCC5=CC(=O)C=C[C@]5(C)[C@@]4(F)[C@@H](O)C[C@]3(C)[C@]2(C(=O)CO)O1 | 0.569 (inactive) | 1.66 | 0.813
11 | CN1CC(=O)N2[C@H](c3ccc4c(c3)OCO4)c3[nH]c4ccccc4c3C[C@@H]2C1=O | 0.983 (inactive) | 0.823 | 0.783
12 | CN1CCCN=C1/C=C/c1cccs1 | 0.33 (inactive) | 0.491 | 0.415
13 | CCN(CC)CCOc1ccc(/C(=C(\Cl)c2ccccc2)c2ccccc2)cc1 | -0.751 (inactive) | -0.39 | -0.613
14 | O=C(O)C(=O)Nc1cccc(-c2nn[nH]n2)c1 | 0.0028 (inactive) | 0.552 | 0.459
